Screening data: PubChem BioAssay, National Center for Advancing Translational Sciences (NCATS)
Sm TGR block = inhibitors of Schistosoma mansoni thioredoxin glutathione reductase; Q962Y6; purified TGR, DTNB reduction, TNB absorbance 405 nm; Potency, µM (series often up to 114 µM), without a hit: top-dose activity change, negative = inhibition, most hits filed as inhibitors; hit rate 3% among 360,000; further: nearly all actives have a fitted effect of over 60% in size
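First, TGR (20 nM dispensed) and NADPH were mixed with compound. Second, a 15 min room-temperature incubation followed. Third, further NADPH and then DTNB were added to start the reaction. Finally, TNB absorbance was monitored kinetically.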
FMDV inh = foot and mouth disease virus antiviral activity; hit rate 1.2% among 410,000; FMDV antiviral cell-based qHTS; AID 1159524; Potency, µM (series often up to 57.9 µM), for inactives: top-dose activity change, negative = inhibition, usual class: inhibitors; calls by dose curve; tested in HEK293T cells; further: read-out not given here; nearly all actives have a fitted effect of over 45% in size
HCV inh = HCV inhibition; Huh7.5.1 HCVcc-Cre infection, luciferase reporter, 44 h; Potency, µM (doses to about 41.8 µM), for the others: at the top dose activity change, negative = inhibition, actives largely listed as inhibitors; hit rate 3.4% among 340,000
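Infectious HCVcc-Cre (~0.5 moi) was added to cells just after compound, with cells seeded 4 h earlier at 1,000 per well. Luciferase activity after 44 h culture reported infection; substrate was incubated 15 min at room temperature before reading.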
Lassa entry inh = inhibitors of Lassa virus binding or cell entry. Lassa virus pseudotype entry inhibition, cell reporter. hit rate 1.2% among 300,000. Potency, µM (titrated, usually from 37.9 µM), without a hit: at the highest dose activity change, negative = inhibition, usual class: inhibitors; calls by dose curve; tested in HEK293 cells; further: nearly all actives have a fitted effect of over 50% in size
RE007 growth inh = less growth of the S. pombe RE007 Vpr strain; S. pombe RE007 Vpr strain, BacTiter-Glo ATP luminescence, 24 h; Potency, µM (doses to about 92.2 µM), inactives show top-dose activity change, negative = less growth, usual class: inhibitors; hit rate 0.21% among 360,000; active means well fitted falling curve with a large enough effect; inconclusive means small, poorly fitted or top-dose-only effect; inactive means no such curve, though single readings can be large or run the other way; further: nearly all actives have a fitted effect of over 50% in size
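Fission yeast RE007 carrying one integrated HIV-1 vpr copy, seeded at OD 0.01 in PMG+AL medium with 23 nL pinned compound. Grown 24 h at 30 degrees; viability read by BacTiter-Glo luminescence after 5 min.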
Marburg entry inh = blocks Marburg virus binding to or entry into cells. Potency, µM (series often up to 37.8 µM), for the others: at the top dose activity change, negative = inhibition, actives largely listed as inhibitors. hit rate 1.8% among 300,000. Marburg virus pseudotyped entry inhibition, cell reporter; calls by dose curve; tested in HEK293 cells
The depositor's hits bear a star; ! = not confirmed by another sample; [ ] = another dose, or the depositor's remark. Most compounds without a hit are left out; they make up all but 7.2% or so of the library. Unless noted, the call rests on the fitted dose curve; in most records, active means well fitted curve in the direction sought with a large enough effect; inconclusive means small, poorly fitted or top-dose-only effect, or another doubt; inactive means no such curve, though single readings can be large; an effect the other way counts as inactive or inconclusive. On the % scale 0 is the no-effect control and ±100 the full control effect; potency means the concentration at half of the fitted maximal effect.

Results for COc1cc(OC)c(OC)cc1CNC(=O)c1cc(S(=O)(=O)N(C)c2ccccc2OC)ccc1C ?
FMDV inh: 28µM*; HCV inh: inconclusive; RE007 growth inh: -8%

Results for Cc1nc(-c2ccccc2)sc1C(=O)/C=C/c1ccc(Cl)cc1 ?
Sm TGR block: -1%; FMDV inh: 25µM*; HCV inh: 7%; Lassa entry inh: -8%; RE007 growth inh: 5%; Marburg entry inh: 7%[46.1 µM]

What do the screens show for `O=C1C=C(N2CCOCC2)c2ccccc2C1=O`?
Sm TGR block: inconclusive; FMDV inh: inconclusive; HCV inh: inconclusive; Lassa entry inh: inconclusive; RE007 growth inh: -21%; Marburg entry inh: 2.5µM*

Results for Cc1ccc(C)c(N2CCN(C(=O)C3CCCCN3S(=O)(=O)c3ccc(F)cc3)CC2)c1 (configuration not stated) ?
Sm TGR block: 18%; FMDV inh: 32µM*; HCV inh: inconclusive; Lassa entry inh: -25%; RE007 growth inh: -8%; Marburg entry inh: 10µM*!

How did CCC(=O)Nc1ccc2c(c1)OC[C@@H](C)N(C(=O)c1ccccn1)C[C@@H](C)[C@@H](OC)CN(C)C2=O do in these assays?
FMDV inh: -13%; RE007 growth inh: 6%

What do the screens show for `COc1cccc(Cn2c(Oc3cccc(C)c3)nc3c2c(=O)n(C)c(=O)n3C)c1`?
Sm TGR block: -11%; FMDV inh: -29%; HCV inh: 11µM*; Lassa entry inh: inconclusive; RE007 growth inh: -3%; Marburg entry inh: inconclusive

Results for Oc1c(Br)cc(Br)c2cccnc12 ?
FMDV inh: 0%; HCV inh: inconclusive; RE007 growth inh: inconclusive

How did CCCCCCCCCn1c2c(c(=N)c3c1CCC3)CCC2 do in these assays?
Sm TGR block: inconclusive; FMDV inh: 5.6µM*; HCV inh: 0.89µM*; Lassa entry inh: 1.4µM*; RE007 growth inh: inconclusive; Marburg entry inh: inconclusive

What do the screens show for `NS(=O)(=O)c1ccc(Cc2ncc(C(F)(F)F)cc2Cl)s1`?
Sm TGR block: -1%; FMDV inh: -24%; HCV inh: inconclusive; Lassa entry inh: -6%; RE007 growth inh: 21%; Marburg entry inh: inconclusive

How did Cc1cc(C)cc(OCCOCCn2c(-c3ccc(Cl)cc3)nc3ccccc3c2=O)c1 do in these assays?
Sm TGR block: 7%; FMDV inh: 0%; Lassa entry inh: -23%[46.1 µM]; Marburg entry inh: 7.1µM*

What do the screens show for `Cc1cc(Cl)n2c(nc3cc(F)c(F)cc32)c1C#N`?
Sm TGR block: 1.1µM*; FMDV inh: 18µM*; HCV inh: inconclusive; Lassa entry inh: inconclusive; RE007 growth inh: inconclusive; Marburg entry inh: 13µM*

How did CCOC(=O)c1sc(NC(=O)CSc2nnc(Cc3ccccc3)o2)c(C(=O)OCC)c1C do in these assays?
Sm TGR block: 13%; FMDV inh: -13%; HCV inh: 6.3µM*; Lassa entry inh: -19%; RE007 growth inh: 3%; Marburg entry inh: inconclusive

What do the screens show for `Cn1c(=O)c(C(=O)NNC(=O)c2ccc(Br)cc2)c(O)c2ccccc21`?
Sm TGR block: -21%; FMDV inh: -27%; HCV inh: 5%; Lassa entry inh: inconclusive; RE007 growth inh: 28µM*; Marburg entry inh: -17%[46.1 µM]

Results for CC(C)N(CC#CC(O)(c1ccccc1)c1ccccc1)CCO ?
Sm TGR block: -31%; FMDV inh: -7%; HCV inh: 8%; Lassa entry inh: 16%; RE007 growth inh: -8%; Marburg entry inh: -4%

What do the screens show for `CCc1ccccc1N1C(=O)/C(=C/c2ccc(N3CCN(C)CC3)o2)C(=O)NC1=S`?
Sm TGR block: -11%; FMDV inh: -18%; HCV inh: 11%; Lassa entry inh: 1%; RE007 growth inh: -11%; Marburg entry inh: 14%

Results for COCCCNC(=O)/C(C#N)=C/c1c(N2CCN(c3ccccc3)CC2)nc2c(C)cccn2c1=O ?
Sm TGR block: 35µM*; FMDV inh: -12%; HCV inh: -23%; RE007 growth inh: -18%

How did CNC(=O)c1cnc2sc(N3CCCCCC3)nn2c1=O do in these assays?
Sm TGR block: -9%; FMDV inh: 35%; Lassa entry inh: inconclusive

What do the screens show for `Cc1ccccc1NC(=S)N1CCCC(c2nc3ccccc3[nH]2)C1` (configuration not stated)?
Sm TGR block: 0%; FMDV inh: -1%; HCV inh: -24%; Lassa entry inh: -19%; RE007 growth inh: -3%; Marburg entry inh: -3%[14.2 µM]

How did Cc1ccccc1N=CC1=C(O)c2ccccc2C1=O do in these assays?
FMDV inh: 8.9µM*; HCV inh: -3%; Lassa entry inh: 10µM*; RE007 growth inh: inconclusive; Marburg entry inh: 8.9µM*

How did COc1ccc(N2C(=O)CC(Sc3nc4ccccc4s3)C2=O)cc1OC (configuration not stated) do in these assays?
Sm TGR block: 8.9µM*; FMDV inh: 8%; HCV inh: 10%; RE007 growth inh: -25%

How did COc1cc(C)c2occ(/C(C)=N\O)c2c1 do in these assays?
Sm TGR block: 3%; FMDV inh: 7%; HCV inh: 8.9µM*; Lassa entry inh: 5%; RE007 growth inh: inconclusive; Marburg entry inh: 5%

Results for Clc1ccc2c(c1)N=C(N1CCNCC1)c1ccccc1N2 ?
FMDV inh: -15%; Lassa entry inh: inconclusive; Marburg entry inh: inconclusive

Results for CCOC(=O)CSc1nnc(NCC(=O)OC)c(=O)[nH]1 ?
Sm TGR block: 16µM*; FMDV inh: -2%; HCV inh: 3%; Lassa entry inh: 0%; RE007 growth inh: -5%; Marburg entry inh: 5%

Results for O=C(Nc1ccc(S(=O)(=O)NCCc2ccccc2)cc1)c1ccco1 ?
Sm TGR block: -6%; FMDV inh: 66%; HCV inh: -15%; Lassa entry inh: -18%; RE007 growth inh: -13%; Marburg entry inh: 12%

Results for COc1ccc(C)cc1NC(=O)CN1C(=O)COc2ccc(S(=O)(=O)NC3CCCC3)cc21 ?
Sm TGR block: 1%; FMDV inh: 29%; Lassa entry inh: -7%[46.1 µM]
